Measured values from PubChem BioAssay.

tested on: Plasmodium falciparum Sir2 (PF13_0152, Sir2A); assay: Plasmodium falciparum Sir2A binding compounds – biochemical, small-molecule microarray, 635 nm fluorescence, primary screen (AID 1098); conditions: fluorescence 635 nm, higher = more signal;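 also: score merges spot fluorescence intensity with its signal-to-noise ratio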

**Q.** `CCOC(=O)C[C@H]1[C@H](OC(=O)c2ccc(-c3ccccc3)cc2)[C@@H](NC(=O)c2ccccc2)c2cc(OCCCO)ccc2N1C(=O)c1ccc2ccccc2n1` was tested. Which composite z-score did it give?
**A.** -0.0092

**Q.** Which composite z-score does the source give for `O=c1cccc(-c2ccccc2Cl)o1` here?
**A.** -0.462

**Q.** With `C=CCC(OC(C)=O)[C@@H]1[C@@H](N(Cc2cc3ccccc3o2)C(=O)Cc2ccc(OC)cc2)c2cc(OCCCO)ccc2N1C(=O)c1ccc2ccccc2c1` (some centres not stated) as the molecule, how does the composite z-score read?
**A.** 1.02

**Q.** With `CS(=O)(=O)CCOC(=O)C1=CC(CCCO)=CC(c2ccc(CN3CCCC3)cc2)N(Cc2cccc(OC(F)(F)F)c2)C=C1C(=O)OCCS(C)(=O)=O` (configuration not stated) as the molecule, how does the composite z-score read?
**A.** 1.02

**Q.** `O=C1[C@@]23C=C(Br)[C@H](C[C@@H]2COC3)[C@]12CO2` was tested. Which composite z-score did it give?
**A.** -1.5

**Q.** Which composite z-score does the source give for `O=C(CS)NCCCCCNC(=O)[C@H]1C[C@H]2C(=O)NCC(=O)N2[C@H]1c1ccc(O)cc1` here?
**A.** 0.394

**Q.** With `CC(c1ccccc1)C(O)C1C=CC2C(=O)N(c3ccccc3)C(=O)C2N1Nc1ccccc1` (configuration not stated) as the molecule, how does the composite z-score read?
**A.** 1.18

**Q.** With `COC(=O)c1c(CC[C@@H](CO)NC(=O)NCCc2c[nH]c3ccccc23)oc(C(=O)Cc2ccccc2)c1C(=O)OC` as the molecule, how does the composite z-score read?
**A.** 0.176

**Q.** For `O=C(O)[C@H]1C[C@H]2C(=O)N3CCC[C@H]3C(=O)N2[C@H]1c1ccc(O)cc1`, which composite z-score is on record?
**A.** 0.383

**Q.** Which composite z-score does the source give for `Cc1c(NC(=O)/C(C#N)=C/c2cccc([N+](=O)[O-])c2)c(=O)n(-c2ccccc2)n1C` here?
**A.** 0.141

**Q.** How did the composite z-score turn out when `CCOC(=O)C1=CCC(c2ccc(F)cc2)N(S(=O)(=O)c2ccc(C)cc2)C1` (configuration not stated) was run?
**A.** 0.12

**Q.** Which composite z-score does the source give for `COC(=O)C(CC#Cc1ccc2c(c1)[C@]1(C(=O)N2)[C@H](c2ccc(O)cc2)N2[C@H](c3ccccc3)[C@H](c3ccccc3)OC(=O)[C@H]2[C@@H]1C(=O)N1CCN(c2ncccn2)CC1)C(=O)OC` here?
**A.** 1.69
